The nature of assay [1]: qHTS assay to identify small molecule agonists of the estrogen receptor alpha (ER-alpha) signaling pathway in the presence of an antagonist - cell viability counter screen (AID 1259386).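 Note: cells exposed to compounds for 22 h at 37 °C before the viability read; nearly all actives have a fitted effect of over 30% in size.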 Note: potency is the fitted concentration of half-maximal effect. An outline of the steps: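 Cell viability in VM7Luc4E2 cells (endogenous full-length ER-alpha) measured by CellTiter-Fluor fluorescence in the same wells as the luciferase screen. Cells pre-cultured 5 days in charcoal-stripped serum, then treated 22 h with compounds at 15 concentrations plus 10.0nM ICI-182,780.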

The target in assay [2] is Progesterone receptor (Homo sapiens) (UniProt P06401). The experiment in a line: qHTS assay to identify small molecule agonists of the progesterone receptor (PR) signaling pathway (AID 1346784; calls by dose curve; note: nearly all actives have a fitted effect of over 30% in size; note: potency is the fitted concentration of half-maximal effect). An outline of the steps: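 Cells (PR-UAS-bla HEK 293T, GripTite) were plated in assay medium containing 2% charcoal-stripped FBS and incubated 6 hr. Test compounds in DMSO were added for 16 hr at 37C. FRET substrate was then loaded for 2 hr at room temperature before fluorescence reading.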

Assay [3] shares this target. The experiment in a line: qHTS assay to identify small molecule antagonists of the progesterone receptor (PR) signaling pathway (AID 1346795; active = well fitted inhibition curve with a large enough effect in the signal ratio in the repeat runs, not every such curve was filed as active; the % refers to the signal ratio). An outline of the steps: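 Antagonist mode: compounds tested against 1 nM (final) promegestone stimulation in HEK293T cells expressing PR-UAS-bla reporter, 16 hr at 37C, 5% CO2; beta-lactamase activity detected via B/G FRET substrate after 2 hr at room temperature.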

A short description of assay [4]: qHTS assay to identify small molecule antagonists of the progesterone receptor (PR) signaling pathway - cell viability counter screen (AID 1346798). Note: series mostly up to about 92 µM; nearly all actives have a fitted effect of over 50% in size. An outline of the steps:
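Counter screen for cytotoxicity: viability of PR-UAS-bla HEK293T cells was measured with CellTiter-Glo luminescence following 16 hr compound exposure in the presence of R5020.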

The nature of assay [5]: qHTS assay to identify small molecule agonists of the progesterone receptor (PR) signaling pathway - cell viability counter screen (AID 1346799; calls by dose curve; note: nearly all actives have a fitted effect of over 45% in size). An outline of the steps: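 Cells (PR-UAS-bla HEK293T) are plated at 3,000/well in 2% charcoal-stripped FBS medium, rested 6 hr, dosed and incubated 16 hr at 37C. CellTiter-Glo is then added and luminescence measured after 30 min at room temperature.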

Assay [6] in a line: qHTS assay to identify small molecule antagonists of the TGF-beta/Smad signaling pathway - cell viability counter screen (AID 1346824). Note: nearly all actives have a fitted effect of over 50% in size. An outline of the steps: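 SBE-bla HEK 293T cells were plated overnight at 37 C, then given compounds in DMSO plus TGF-beta1 (added as 0.25 ng/mL solution) for 5 hr. After the bla read, CellTiter-Glo was added to the same wells and luminescence read after 30 min at room temperature.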

Assay [7] is described as follows: qHTS assay to identify small molecule agonists of the TGF-beta/Smad signaling pathway - cell viability counter screen (AID 1346829). Note: top concentration of the series differs between compounds; nearly all actives have a fitted effect of over 45% in size. An outline of the steps:
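Cytotoxicity counter screen: CellTiter-Glo luminescence (30 min, room temperature) measured in the SBE-bla HEK 293T reporter wells after 5 hr compound treatment at 37 C and the 2 hr substrate step.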

Assay [8] is described as follows: qHTS assay to identify small molecule agonists of the TGF-beta/Smad signaling pathway (AID 1346859; active = well fitted activation curve with a large enough effect in the signal ratio in the repeat runs, not every such curve was filed as active; the % refers to the signal ratio; note: series mostly up to about 77 µM). Put shortly: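 Reporter line: HEK 293T with stably integrated SBE-controlled beta-lactamase. Compound exposure lasts 5 hr at 37 C and 5% CO2; substrate loading follows for 2 hr at room temperature, with emission read at 460 and 530 nm.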
Assay [9] has as its target Thyrotropin-releasing hormone receptor (Homo sapiens) (UniProt P34981). The experiment in a line: qHTS assay to identify small molecule antagonists of the thyrotropin-releasing hormone receptor (TRHR) signaling pathway (AID 1346877; active = well fitted inhibition curve with a large enough effect in the repeat runs, not every such curve was filed as active; note: series mostly up to about 51 µM). An outline of the steps: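 TRHR-expressing HEK293 cells loaded with calcium dye for 2 h at 37 C; compounds pre-incubated 5 min at room temperature before TRH challenge at 1 nM final. Intracellular calcium fluorescence read kinetically for 3 min; 15 concentrations in triplicate.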

For assay [10] the target is unchanged. The experiment in a line: qHTS assay to identify small molecule agonists of the thyrotropin-releasing hormone receptor (TRHR) signaling pathway (AID 1346891; calls by dose curve; note: series mostly up to about 58 µM). An outline of the steps: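 Cells: TRHR-Hek293, seeded and incubated 18 h. Dye loading: 2 h at 37 °C. Compound added from DMSO stock by pin tool. Read-out: kinetic calcium fluorescence over 3 min.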
Assay [11] can be described thus: Caspase-3/7 induction in HepG2 cells by small molecules, qHTS assay (AID 1346978). Note: nearly all actives have a fitted effect of over 15% in size. An outline of the steps:
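Wild-type HepG2 cells (2,000/well) were settled 5 h at 37 C, 5% CO2, then exposed to compounds in DMSO for 17 h. Caspase-3/7 activity was read by luminescence 30 min after adding Caspase-Glo 3/7 reagent at room temperature.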

A short description of assay [12]: Caspase-3/7 induction in CHO-K1 cells by small molecules, qHTS cell viability counter screen (AID 1346979). Note: nearly all actives have a fitted effect of over 35% in size. Note: potency is the fitted concentration of half-maximal effect. Put shortly: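 Cytotoxicity counter screen run in parallel with the caspase-3/7 assay: CHO-K1 cells, 16hr compound treatment at 37C, then CellTiter-Fluor for 1hr before fluorescence reading.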
Assay [13] is described as follows: Caspase-3/7 induction in CHO-K1 cells by small molecules, qHTS assay (AID 1346980). Note: nearly all actives have a fitted effect of over 15% in size. Put shortly:
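Wild-type cells were seeded at 1,500 per well and settled 5 hr at 37 C, 5% CO2, then exposed to DMSO-dissolved compounds for 17 hr. Caspase-Glo 3/7 reagent was added, and luminescence was read after 30min at room temperature.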

Assay [14] in a line: Caspase-3/7 induction in HepG2 cells by small molecules, qHTS cell viability counter screen (AID 1346981). Note: nearly all actives have a fitted effect of over 30% in size. Note: potency is the fitted concentration of half-maximal effect. Put shortly: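 Wild-type HepG2 cells, 2,000/well, settled 5 hr at 37 C, 5% CO2 before compound addition. Viability read by CellTiter-Fluor fluorescence, reagent added after 16 hr compound exposure, then 1 hr at 37C, in the same wells as the caspase read.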
Assay [15] addresses Nuclear receptor subfamily 1 group I member 2 (Homo sapiens) (UniProt O75469). The experiment in a line: Human pregnane X receptor (PXR) small molecule agonists, qHTS assay (AID 1346982). Note: nearly all actives have a fitted effect of over 35% in size. Note: potency is the fitted concentration of half-maximal effect. An outline of the steps: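 PXR-Luc HepG2 reporter cells (CYP3A4-driven luciferase) in 5% charcoal-stripped FBS medium, plated 5 h before compound addition, then treated 24 h at 37C. Luciferase read by ONE-Glo luminescence after 30 min at room temperature.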

Assay [16] has as its target Thyrotropin receptor (Homo sapiens) (UniProt P16473). Put plainly: qHTS assay to identify small molecule antagonists of the thyroid stimulating hormone receptor (TSHR) signaling pathway (AID 1259385; calls by dose curve; note: nearly all actives have a fitted effect of over 20% in size). Put shortly: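 TSHR-HEK293 cells were plated and held 18 h at 37C/5% CO2, then given compound plus Ro20-1724 and stimulated with TSH at 1.5 ng/mL final. After 30 min at room temperature, cAMP was detected with cAMP-d2/anti-cAMP-cryptate (1 h) by fluorescence.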

Assay [17] in a line: Human pregnane X receptor (PXR) small molecule agonists, qHTS cell viability counter screen (AID 1346977). Note: nearly all actives have a fitted effect of over 50% in size. Note: potency is the fitted concentration of half-maximal effect. Put shortly:
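Cytotoxicity counter screen run in the same wells as the PXR luciferase assay, using PXR-Luc HepG2 cells in charcoal-stripped serum medium. Viability: CellTiter-Fluor fluorescence after 24hr compound treatment.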

Assay [18] addresses Nuclear receptor subfamily 1 group I member 2 (Rattus norvegicus) (UniProt Q9R1A7). Put plainly: Rat pregnane X receptor (rPXR) activation by small molecules, qHTS assay (AID 1346983). Note: nearly all actives have a fitted effect of over 20% in size. The settings on record: rPXR luciferase reporter cells, One-Glo luminescence, 24 h; active compounds read high. An outline of the steps: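 Cell-based rPXR luciferase reporter assay, 2,000 cells per well, rested 5hr at 37 C before compound addition in DMSO, then 24 hr at 37 C. One-Glo reagent was added and luminescence read after 30 min at room temperature.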

In assay [19] the target is Nuclear receptor subfamily 1 group I member 2 (Homo sapiens) (UniProt O75469). The experiment in a line: CYP3A4 induction through human pregnane X receptor (PXR) by small molecules, qHTS assay (AID 1346984). Note: nearly all actives have a fitted effect of over 40% in size. Put shortly:
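DPX-2 HepG2 cells carrying a PXR response element and CYP3A4-promoter luciferase construct, treated with compounds 24 hr at 37C. Then P450-Glo CYP3A4 Luciferin-IPA substrate (3uM final) for 3 hr at 37C, One-Glo added, luminescence read.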

The target is the same in assay [20]. Put plainly: Human pregnane X receptor (PXR) activation by small molecules, qHTS assay (AID 1346985). Note: nearly all actives have a fitted effect of over 40% in size. An outline of the steps: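 DPX-2 cells (HepG2 co-transfected with a PXR response element and a CYP3A4-promoter luciferase construct) were seeded at 2,000 per well, rested 5 hr at 37C, then exposed to DMSO-dissolved compounds for 24 hr. Activation was read as luciferase luminescence.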

A number with no mark means an inactive call. Records with an inconclusive call do not appear. Activity calls are given as the source filed them. Unless noted, calls come from the whole dose curve; as a rule, active = well fitted curve in the direction sought with a large enough effect in the repeat runs; inconclusive = weak or mixed curves; inactive = no such curve, though single readings can be large; an effect the other way counts as inactive or inconclusive.
% is set by controls: 0 for no effect and ±100 for the full control effect.

Thyrotropin-releasing hormone receptor (Homo sapiens), sequence (P34981 whole entry, looked up): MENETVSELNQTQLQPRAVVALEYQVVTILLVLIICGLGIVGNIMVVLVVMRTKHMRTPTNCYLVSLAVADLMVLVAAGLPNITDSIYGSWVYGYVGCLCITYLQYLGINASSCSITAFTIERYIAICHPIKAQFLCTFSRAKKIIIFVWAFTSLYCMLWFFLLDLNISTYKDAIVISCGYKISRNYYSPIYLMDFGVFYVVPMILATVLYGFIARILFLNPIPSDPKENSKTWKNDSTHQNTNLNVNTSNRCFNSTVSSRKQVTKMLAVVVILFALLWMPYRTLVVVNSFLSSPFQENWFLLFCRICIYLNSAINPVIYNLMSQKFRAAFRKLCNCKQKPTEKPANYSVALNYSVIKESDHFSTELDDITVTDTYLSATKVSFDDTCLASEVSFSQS
Nuclear receptor subfamily 1 group I member 2 (Homo sapiens), sequence (O75469 whole entry, looked up): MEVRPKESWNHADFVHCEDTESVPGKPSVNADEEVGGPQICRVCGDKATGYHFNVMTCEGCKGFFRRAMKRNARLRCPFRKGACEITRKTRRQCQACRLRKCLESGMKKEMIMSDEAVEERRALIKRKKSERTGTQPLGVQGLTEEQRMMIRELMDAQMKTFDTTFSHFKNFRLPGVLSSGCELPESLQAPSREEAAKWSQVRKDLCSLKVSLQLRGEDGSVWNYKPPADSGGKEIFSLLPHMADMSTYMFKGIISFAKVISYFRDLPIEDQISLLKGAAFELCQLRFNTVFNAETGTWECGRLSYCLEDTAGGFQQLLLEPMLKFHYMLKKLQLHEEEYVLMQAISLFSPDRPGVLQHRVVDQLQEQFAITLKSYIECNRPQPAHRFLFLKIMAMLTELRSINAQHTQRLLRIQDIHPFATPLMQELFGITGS
Nuclear receptor subfamily 1 group I member 2 (Rattus norvegicus), sequence (Q9R1A7 whole entry, looked up): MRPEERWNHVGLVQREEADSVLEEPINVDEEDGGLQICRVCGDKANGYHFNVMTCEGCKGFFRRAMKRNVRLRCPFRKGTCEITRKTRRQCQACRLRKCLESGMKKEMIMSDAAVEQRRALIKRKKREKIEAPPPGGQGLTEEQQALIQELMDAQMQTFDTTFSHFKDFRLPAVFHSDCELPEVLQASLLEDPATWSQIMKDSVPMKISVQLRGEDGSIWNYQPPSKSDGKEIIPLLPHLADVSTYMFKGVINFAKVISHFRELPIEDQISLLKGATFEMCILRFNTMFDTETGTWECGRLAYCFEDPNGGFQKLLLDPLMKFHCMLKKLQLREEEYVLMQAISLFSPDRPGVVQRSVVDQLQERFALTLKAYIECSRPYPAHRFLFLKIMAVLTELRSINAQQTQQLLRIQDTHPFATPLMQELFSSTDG
Progesterone receptor (Homo sapiens), sequence (P06401 whole entry, looked up): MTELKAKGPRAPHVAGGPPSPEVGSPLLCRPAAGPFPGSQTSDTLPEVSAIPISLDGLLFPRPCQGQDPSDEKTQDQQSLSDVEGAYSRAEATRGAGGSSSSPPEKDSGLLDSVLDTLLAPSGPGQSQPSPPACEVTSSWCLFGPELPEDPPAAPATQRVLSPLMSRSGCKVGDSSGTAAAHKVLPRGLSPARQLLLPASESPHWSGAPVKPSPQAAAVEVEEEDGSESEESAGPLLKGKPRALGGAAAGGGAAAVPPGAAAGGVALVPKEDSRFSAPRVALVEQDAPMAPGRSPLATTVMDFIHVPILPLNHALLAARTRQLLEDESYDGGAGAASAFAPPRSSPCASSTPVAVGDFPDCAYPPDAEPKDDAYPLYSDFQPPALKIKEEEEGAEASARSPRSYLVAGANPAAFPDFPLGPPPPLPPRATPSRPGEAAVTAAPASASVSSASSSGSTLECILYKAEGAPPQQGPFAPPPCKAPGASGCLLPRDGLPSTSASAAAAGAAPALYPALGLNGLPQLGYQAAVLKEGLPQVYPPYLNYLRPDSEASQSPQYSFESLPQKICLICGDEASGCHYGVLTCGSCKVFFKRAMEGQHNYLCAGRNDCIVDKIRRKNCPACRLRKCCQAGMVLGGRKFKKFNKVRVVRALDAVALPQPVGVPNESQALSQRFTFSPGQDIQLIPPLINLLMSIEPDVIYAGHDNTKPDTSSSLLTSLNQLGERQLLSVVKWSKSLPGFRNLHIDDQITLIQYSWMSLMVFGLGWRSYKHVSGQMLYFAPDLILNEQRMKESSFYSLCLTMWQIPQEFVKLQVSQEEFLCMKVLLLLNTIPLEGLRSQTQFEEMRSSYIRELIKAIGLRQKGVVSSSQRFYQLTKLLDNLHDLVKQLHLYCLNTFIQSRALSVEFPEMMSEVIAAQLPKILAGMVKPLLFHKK
Thyrotropin receptor (Homo sapiens), sequence (P16473 whole entry, looked up): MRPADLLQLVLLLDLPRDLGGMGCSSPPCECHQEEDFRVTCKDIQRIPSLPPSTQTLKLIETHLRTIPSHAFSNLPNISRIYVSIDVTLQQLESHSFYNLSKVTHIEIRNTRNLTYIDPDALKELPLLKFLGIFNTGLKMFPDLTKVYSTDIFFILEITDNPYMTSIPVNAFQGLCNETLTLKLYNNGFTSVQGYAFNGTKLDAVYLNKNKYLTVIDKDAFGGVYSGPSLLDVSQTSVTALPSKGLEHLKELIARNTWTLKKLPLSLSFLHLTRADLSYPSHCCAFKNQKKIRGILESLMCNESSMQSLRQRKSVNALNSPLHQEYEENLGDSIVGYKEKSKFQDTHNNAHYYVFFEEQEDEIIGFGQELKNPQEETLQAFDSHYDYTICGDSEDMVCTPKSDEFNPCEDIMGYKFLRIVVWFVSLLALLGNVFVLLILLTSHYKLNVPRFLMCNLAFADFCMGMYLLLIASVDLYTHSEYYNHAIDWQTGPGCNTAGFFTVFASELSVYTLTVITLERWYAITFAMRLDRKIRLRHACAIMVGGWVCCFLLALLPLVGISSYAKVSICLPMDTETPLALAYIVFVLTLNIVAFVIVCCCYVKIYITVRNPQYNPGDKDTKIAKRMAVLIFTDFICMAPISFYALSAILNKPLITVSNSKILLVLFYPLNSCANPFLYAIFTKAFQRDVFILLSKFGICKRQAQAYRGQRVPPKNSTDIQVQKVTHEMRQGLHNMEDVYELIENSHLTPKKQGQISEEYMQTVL

Turning to `OC[C@H](Cc1cccc(O)c1)[C@H](CO)Cc1cccc(O)c1`, the Potency entry in assay [1], in [2], in assay [3], in assay [4], in assay [5] and in assay [11] was “inactive” in each case. The Potency entry in [12], in assay [14] and in assay [15] was “inactive” each time. Also, the outcome in assay [6], in assay [7], in [8], in [9], in assay [10] and in [13] was inactive.
As to `COc1ccc(C2CNC(=O)C2)cc1OC1CCCC1` (stereo not given), the outcome in assay [16], in assay [7], in [8], in [9] and in assay [10] was inactive. Also, the Potency result in assay [3], in assay [4], in assay [17], in [11], in assay [12] and in assay [14] was “inactive” in each case. For the same compound, the max activation in assay [18] was -2.12%.
For `Nc1ccc2cc(S(=O)(=O)O)cc(O)c2c1`, the Potency in assay [1] is 48.3 µM (active); in [17], 54.2 µM (active); in assay [12], 54.2 µM (active); in [14] it was 60.8 µM (active); in [15] it was 6.08 µM (active). For the same compound, the Potency result in assay [2], in [3], in [4], in assay [5] and in [11] was “inactive” throughout. The compound was called inactive in assay [6], in assay [7], in assay [8], in assay [9] and in assay [10].
Consider `C[C@@H](O)[C@H]1C(=O)N2C(C(=O)O)=C(SCCN=CN)C[C@H]12`, for which the outcome in assay [16], in assay [6], in assay [7], in assay [8], in assay [9] and in [10] was inactive. Further, the outcome in assay [13] was inactive. In addition, the Potency result in assay [2], in assay [3], in assay [4], in assay [17], in assay [11] and in [12] was “inactive” throughout. Moreover, the Potency entry in [14], in assay [15], in [19] and in [20] was “inactive” throughout. For the same compound, the max activation in assay [18] was -4.86%.
In the case of `C[C@@H]1O[C@@H](O[C@@H]2[C@@H](O)[C@H](OCCc3ccc(O)c(O)c3)O[C@H](CO[C@@H]3O[C@H](CO)[C@@H](O)[C@H](O)[C@H]3O)[C@H]2OC(=O)/C=C/c2ccc(O)c(O)c2)[C@H](O)[C@H](O)[C@H]1O`, the compound was called inactive in assay [16], in assay [6], in assay [7], in assay [8], in [9] and in [10]. In assay [13], the compound was called inactive. The Potency result in assay [4], in assay [5], in assay [11] and in assay [14] was “inactive” each time.
Consider `C=C(C)C(=O)OCCOP(=O)(O)OCCOC(=O)C(=C)C`, for which the Potency result in assay [1], in assay [2], in [3], in [4], in [5] and in [17] was “inactive” throughout. Besides, the Potency entry in assay [11], in assay [12], in assay [14] and in [15] was “inactive” in each case. The result in assay [6], in assay [7], in [8], in assay [9], in assay [10] and in [13] was inactive.
With `O=Cc1ccc(Cl)c(Cl)c1`, the compound was called inactive in assay [16], in assay [6], in [7], in assay [8] and in [13]. The Potency result in assay [2], in assay [3], in assay [4], in assay [5], in [17] and in assay [11] was “inactive” each time. Further, the Potency result in [12], in [14] and in [15] was “inactive” in each case.
Turning to `CCCOC(=O)C(C)O` (stereo not given), the Potency result in assay [1], in assay [2], in [3], in assay [4], in assay [5] and in [17] was “inactive” throughout. For the same compound, the Potency result in assay [11] and in assay [12] was “inactive” each time. The outcome in [6], in assay [7], in [8], in [9], in [10] and in assay [13] was inactive.
Turning to `COc1ccc2c(c1)C(=O)N(CCc1ccc(S(=O)(=O)NC(=O)NC3CCCCC3)cc1)C(=O)C2(C)C`, the outcome in assay [16], in [7], in assay [9] and in assay [10] was inactive. The Potency in assay [2] is 5.96 µM (active). In addition, the Potency result in assay [4], in assay [17], in assay [11] and in assay [12] was “inactive” in each case. In addition, the max activation in assay [18] is -1.03%.

These data come from PubChem BioAssay (Tox21).
